APP transl inh: inhibitors of APP translation via 5'UTR reporter, primary screen, APP 5'UTR luciferase, SH-SY5Y cells; SH-SY5Y APP 5'UTR-luciferase reporter, luminescence; inhibition, % at 2 µM; AID 1285, 2008; 0.82% of 190,000 active;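 active = inhibition above a set limit, derived from the sample mean plus 3 SD, cut at about 45% in these data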
IEC-6 tox: cytotoxicity in IEC-6 intestinal epithelial cells, primary screen, cytotoxicity control for KLF5 inhibitor project, cell-based, luminescence; IEC-6 cytotoxicity, luminescence viability; AID 1825, 2009; 0.78% of 290,000 active; inhibition, % at 5 µM; in the data active = inhibition above about 22%;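 note: 0% = plate median of test compound wells and 100% = cytotoxic reference compound wells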
BaF3 tox: parental Ba/F3 cell viability inhibition, counter-screen for JAK2V617F inhibitor project, murine pro-B, CellTiter-Glo luminescence; CellTiter-Glo ATP luminescence; inhibition, % at 5.6 µM; 1.1% of 220,000 active; AID 1486, 2009;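 active = inhibition above a per-campaign cutoff, the mean inhibition of all tested compounds plus 3 SD, cut at about 27% in these data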;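 note: 0% = DMSO wells and 100% = JAK Inhibitor I control wells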
KLF5 inh: KLF5 expression inhibitors, primary screen, DLD-1 cells, luminescence; DLD-1 KLF5 promoter-luciferase reporter; inhibition, % at 5 µM; 0.23% of 290,000 active; AID 1700, 2009;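 active = inhibition above a per-plate limit of that plate's mean compound inhibition plus 3 SD, cut at about 60% in these data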;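 note: 0% = DMSO wells and 100% = LY294002 at 200 µM; higher means less KLF5 promoter-driven luciferase light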
Ba/F3 V617F tox: reduced viability of JAK2V617F-dependent Ba/F3 cells, primary screen, JAK2V617F inhibitor project, cell-based, Ba/F3 EpoR-JAK2V617F, luminescence; inhibition, % at 5.6 µM; ATP luminescence; 1.1% of 220,000 active; AID 1446, 2008;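 active = inhibition above the campaign mean plus 3 SD over all tested compounds, cut at about 24% in these data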;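 note: cytokine-independent growth of Ba/F3 cells driven by EpoR plus mutant JAK2; 0% = DMSO-treated cells and 100% = JAK inhibitor I control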
* hit, by the source's call; nt = no result shown. Rows were chosen to be rich in hits. Some 1.9% of all compounds tested hit in one or more screens of this group.

SMILES	APP transl inh	IEC-6 tox	BaF3 tox	KLF5 inh	Ba/F3 V617F tox
CCc1nnc(NC(=O)CCc2ccc(C)o2)s1	-3	-7	3	-1	-2
c1ccc(C[n+]2cccc3c4ccccc4ccc32)cc1	2	3	79*	6	97*
COc1ccccc1NC(=O)CN(c1ccccc1)S(=O)(=O)c1ccccc1	nt	-3	nt	-2	nt
Cc1cccc(N2CC(O)(c3cccs3)[N+]3=C2CCCCC3)c1 (stereo unspecified)	1	-1	52*	-25	30*
Cc1ccc(SC[C@H](C)CN2CC[C@H](C(C)(C)C)CCC2=O)cc1	nt	-1	nt	-8	nt
COC(C(=O)Nc1ccnn1C1CCN(Cc2nccs2)CC1)c1ccccc1 (stereo unspecified)	nt	-3	nt	-15	nt
Cn1ncc(Br)c1NC(=O)Nc1ccc(OC(F)(F)F)cc1	nt	11	32*	15	4
CC(C)c1ccc(NC(=O)c2ccc(NS(C)(=O)=O)cc2)cc1	-21	6	8	-40	8
CCCCCc1ccc(OCCCC[n+]2ccccc2)c(CCCCC)c1	-6	8	81*	9	100*
CC(C)CCNC(=O)NC(=O)COc1ncnc2sccc12	5	-6	96*	-4	-5
CCOc1ccc(S(=O)(=O)NCc2ccncc2)cc1	13	20	61*	-28	65*
COC(=O)[C@@]1(Cc2ccc(OC)cc2)[C@@H]2C(=CC(=O)[C@H]2CC(=O)C(=O)N(C)C)CN1C(=O)c1ccccc1	6	4	4	13	-3
Cc1ccc(NC(=O)c2cnccn2)cc1C	nt	3	nt	-129	nt
CCOc1ccccc1NC(=O)CN(c1ccc(OC)cc1)S(=O)(=O)c1c(C)noc1C	89*	2	75*	-6	79*
Cc1cc(C)c2nc(/N=C(\N)NC(=O)Nc3ccccc3)nc(C)c2c1	-6	0	66*	-15	69*
COCCn1c(SCC(=O)/C=C2\N(C)c3ccccc3C2(C)C)nnc1-c1ccncc1	4	-1	34*	-5	32*
CC1CCCN(C(=O)Cn2nnc(-c3ccccc3F)n2)C1 (stereo unspecified)	nt	-4	nt	-82	nt
O=C1NC(=S)S/C1=C\C=C\c1ccc([N+](=O)[O-])o1	nt	-28	9	10	31*
COc1ccc(CNc2cc(C)nc3ncnn23)c(OC)c1	-4	-2	31*	-13	6
O=C(N/N=C/c1ccco1)c1cc(-c2cccc(Br)c2)nc2ccccc12	2	-10	6	12	-1
CCOC(=O)N1CCN(Cc2ccc(O)c3ncccc23)CC1	11	7	7	8	3
COCC(=O)N1CCCC(C(=O)c2ccc(-c3ccccc3)c(F)c2)C1 (stereo unspecified)	-7	4	8	-9	6
O=C(/C=C/c1ccco1)Nc1ccc(-c2nc3ccccc3[nH]2)cc1	86*	-6	3	-38	11
O=C1C=CC(O)(c2cc(=O)c3c(O)cc(O)cc3o2)C=C1	41	1	47*	37	44*
CCC1S/C(=C(\C#N)C(=O)NCc2ccco2)N(c2ccc(F)cc2)C1=O (stereo unspecified)	-10	-8	33*	-21	4
SMILES	APP transl inh	IEC-6 tox	BaF3 tox	KLF5 inh	Ba/F3 V617F tox
CC(Oc1cccc2c1OC(C)(C)C2)C(=O)O (stereo unspecified)	67*	0	0	-41	0
O=C(CSc1nnc(Cn2nnc3ccccc32)o1)N(Cc1ccc(F)cc1)c1ccccc1	4	8	41*	-14	9
O=C(COc1ccc(C(=O)c2ccccc2)cc1)NCc1ccc(F)cc1	14	41*	6	26	6
CC(C1CCN(Cc2cn(C)nc2-c2cccc(Cl)c2)CC1)N1CCOCC1 (stereo unspecified)	0	-4	49*	-36	-1
CCSc1nnc(NC(=O)c2ccc3c(c2)OCO3)s1	-53	-5	93*	-80	-1
c1ccc(CCCNCC2COc3ccccc3O2)cc1 (stereo unspecified)	73*	2	0	-44	1
CC(=O)c1c(COC(=O)c2ccc(C)cc2)nc2ccccc2[n+]1[O-]	nt	0	51*	-21	-3

Assay outcomes: PubChem BioAssay, several laboratories
